Cycloheximide cs: counter-screen for Shiga toxin inhibitors: cycloheximide protein synthesis inhibition | max response, % | 300,000 compounds, 12% hits | cell reporter, cycloheximide protein synthesis inhibition counterscreen; in the data active = max response mostly above about 13%, no sharp cut-off; inactive = mostly below about 14%; also: read at 38.3 µM for the half of the compounds with a filed dose
HCMV antiviral: inhibitors of human cytomegalovirus | HFF cells, HCMV-luciferase reporter, 72 h; active compounds read low | activity change, negative = inhibition, % at 57.5 µM | 410,000 compounds, 4.5% hits | AID 1259415; in the data active = activity change below about -60%; inconclusive = no clear call, values can overlap the other calls; inactive = above about -39%
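Cell-based, HFFs, 1000 cells/well, 16 h 37C; cpds in DMSO + HCMV-luc, MOI 1 PFU/cell; 72 h 37C; OneGlo luminescence after 5 min RT; norm. to buffer vs Salinomycin 10uM.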
Shiga inhibitor: inhibitors of Shiga toxin in Vero cells. Vero cells, Shiga toxin protein synthesis inhibition reporter. inhibition, % at 38.7 µM. 290,000 compounds, 9.2% hits. AID 2315; in the data active = inhibition mostly above about 28%, no sharp cut-off; inactive = mostly below about 43%
Pf growth 96h: P. falciparum growth inhibition at 96 hours; P. falciparum luciferase reporter growth, 96 h; Potency, µM (top dose mostly 28.7 µM), actives largely listed as inhibitors; 320,000 compounds, 6.9% hits; AID 504834
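Parasite growth measured via integrated firefly luciferase reporter in P. falciparum. Infected erythrocytes at 2% hematocrit, 0.05% parasitemia final were treated 96 hours at 37 C under 5% CO2, and luminescence was read.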
Pf growth 48h: P. falciparum growth inhibition at 48 hours (one generation) | P. falciparum luciferase growth in erythrocytes, 48 h | Potency, µM (top dose mostly 28.7 µM), hits mostly inhibitors | 310,000 compounds, 5.9% hits | AID 504832
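Luminescence readout; reporter = integrated firefly luciferase in P. falciparum. RBC culture at 2% hematocrit, 0.1% parasitemia final, 37 C/5% CO2; decreased signal taken as growth inhibition.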
Hits are given with their value; . = inactive; ? = inconclusive; / = no result given. The list is not random: actives were taken first. Their share in the collection is about 20%. Unless noted, calls follow the shape of the dose curve; as a rule, active = well fitted inhibition curve with a large enough effect; inconclusive = small, poorly fitted or top-dose-only effect, or another doubt; inactive = no such curve, though single readings can be large or run the other way.

SMILES | Cycloheximide cs | HCMV antiviral | Shiga inhibitor | Pf growth 96h | Pf growth 48h
CC(=O)c1ccc(N(C(=O)Cc2c[nH]c3ccccc23)C(C(=O)NC2CCCCC2)c2cccs2)cc1 (stereo unspecified) | . | . | . | . | 3.7µM
CCNC(=O)C1(C)CCN(C(=O)C(c2ccccc2)c2ccccc2)C1 (stereo unspecified) | / | . | / | / | /
O=C(COC(=O)c1ccc2ccccc2c1O)Nc1ccccc1 | / | . | / | . | .
O=C(CSc1nnnn1-c1cccnc1)Nc1cccc(Cl)c1 | . | . | . | . | .
Cc1cccn2c(=O)c3cc(C(=O)NCCN4CCOCC4)n(Cc4ccccc4)c3nc12 | . | / | . | . | .
O=C(CCN1CCC(c2cccs2)=N1)c1cccs1 | 42.1 | . | 69.0 | . | .
CCOC(=O)N1CCN(C2=C(NS(=O)(=O)c3ccc(Br)cc3)C(=O)c3ccccc3C2=O)CC1 | / | . | / | / | /
COc1cccc(CNC(=O)CCC2CCCN(C(=O)c3csc(C(C)C)n3)C2)c1 (stereo unspecified) | . | . | . | 13.1µM | .
O=C(CN(Cc1ccco1)Cc1cccs1)N1CCN(S(=O)(=O)c2cccc(F)c2)CC1 | / | . | / | ? | 13.1µM
Fc1ccc(CSc2nnc(-c3ccco3)o2)cc1 | 46 | . | 59 | . | .
Cc1cccc(NC(=O)CSc2nc3ccccc3o2)c1 | 38 | . | 119 | . | .
COc1ccc(-c2nc(CS(=O)CC(=O)NC3CCC(C)CC3)c(C)o2)cc1OC (stereo unspecified) | 33.0 | . | 60.5 | . | .
CC(C)(C)c1ccc2c(c1)N(CC(=O)N1CCOCC1)C(=O)CO2 | . | . | . | ? | .
C/C(CC(=O)NC1CCCCC1)=N\NC(=O)c1ccccn1 | 39 | . | 64 | . | .
O=C(COc1ccc(Cl)cc1Cl)Nc1ccccn1 | . | -80 | . | / | .
Cc1ccc(Sc2ccc(N3CCCC(C(=O)Nc4ccc(Br)cc4)C3)nn2)cc1 (stereo unspecified) | / | . | / | / | /
CCc1ccc2c(c1)C(=O)c1ccccc1C2=O | 42.9 | . | 14.0 | . | .
CN(C(=S)NC(=O)C12CC3CC(CC(C3)C1)C2)c1ccc(O)cc1 | / | -61 | / | / | /
O=C1/C(=C/c2ccccc2)CCCc2ccccc21 | 63.2 | . | 95.7 | . | .
COc1ccccc1NC(=O)Cn1nc(-c2ccc(Cl)cc2)c2ccccc2c1=O | 16 | ? | . | ? | /
CC(=O)NC(CC(=O)Nc1ccc2c(c1)OCCO2)c1ccccc1 (stereo unspecified) | 20 | . | . | . | .
CCCn1c(SCC(=O)c2ccc3c(c2)OCCO3)nc2c1c(=O)n(C)c(=O)n2C | . | . | . | ? | .
O=C(NCc1cccc(C(F)(F)F)c1)c1cc(Cl)cc(Cl)c1 | . | . | . | . | .
O=C(CSc1nccc(=O)[nH]1)Nc1cc(C(F)(F)F)ccc1N1CCOCC1 | . | . | . | . | .
COC(=O)c1[nH]c2cccc(OC)c2c1NC(=O)CCN1CCC(C)CC1 | . | . | . | 1.9µM | .
SMILES | Cycloheximide cs | HCMV antiviral | Shiga inhibitor | Pf growth 96h | Pf growth 48h
O=C(Nc1ccc(Br)cc1)c1cc2ccccn2n1 | 44 | . | 64 | . | .
COc1cccc(C(=O)Oc2ccccc2/C=C\C(=O)c2cc3ccccc3o2)c1 | 86 | . | 63 | ? | ?
COc1ccc(Nc2nnc(SCC3CCCCO3)s2)cc1 (stereo unspecified) | . | . | . | 13µM | 3.7µM
COc1ccc(NS(=O)(=O)c2cc(NC(=O)C3CCCO3)ccc2N2CCCC2)cc1 (stereo unspecified) | . | . | . | . | .
Cc1ccc(CN(C(=O)COc2ccc(C)c(C)c2)C2CCS(=O)(=O)C2)o1 (stereo unspecified) | . | . | . | ? | .
CN(C)NC(=S)NC(=O)C12CC3CC(CC(C3)C1)C2 | . | . | . | ? | ?
CCCNC(=O)c1ccc(COc2ccc(Cl)cc2)o1 | . | . | . | ? | .
Cn1cc([N+](=O)[O-])c(C(=O)NCc2ccccc2)n1 | . | . | . | . | .
CCOc1ccc(-c2nnc(SCC(=O)Nc3cccc(C#N)c3)o2)cc1 | / | . | / | / | /
COc1ccc(S(=O)(=O)NCCC(=O)N2CCCC2)cc1N(C)S(C)(=O)=O | . | . | . | . | .
COc1cc(C2NC(=S)NC3=C2CCc2ccccc23)cc(OC)c1OC (stereo unspecified) | . | . | . | ? | ?
O=C(CN1C(=O)NC2(CCCc3ccccc32)C1=O)NC1CCCCC1 (stereo unspecified) | / | . | / | . | .
O=C1c2ccccc2NC(c2ccc(O)cc2)N1c1ccccc1 (stereo unspecified) | 36 | . | 58 | ? | .
CCOC(=O)NC(=S)Nc1ccc(OC)cc1 | 18 | . | . | . | .
CCOC(=O)c1ccc2ncc(-c3ccccc3)nc2c1 | 46 | . | 123 | . | .

Assay outcomes (PubChem)
